# Assay outcomes deposited in PubChem by National Center for Advancing Translational Sciences (NCATS).
# KDM5B inh = inhibitors of human KDM5B histone demethylase; Q9UGL1; KDM5B demethylase, FDH-coupled NADH fluorescence (FDH is formaldehyde dehydrogenase); Potency, µM (series often up to 57.7 µM), actives largely listed as inhibitors; 220,000 tested, 2.6% active; active means well fitted inhibition curve with a large enough effect; further: 0% is about no effect; nearly all actives have a fitted effect of over 70% in size
# Target sequence (Q9UGL1 whole entry, looked up): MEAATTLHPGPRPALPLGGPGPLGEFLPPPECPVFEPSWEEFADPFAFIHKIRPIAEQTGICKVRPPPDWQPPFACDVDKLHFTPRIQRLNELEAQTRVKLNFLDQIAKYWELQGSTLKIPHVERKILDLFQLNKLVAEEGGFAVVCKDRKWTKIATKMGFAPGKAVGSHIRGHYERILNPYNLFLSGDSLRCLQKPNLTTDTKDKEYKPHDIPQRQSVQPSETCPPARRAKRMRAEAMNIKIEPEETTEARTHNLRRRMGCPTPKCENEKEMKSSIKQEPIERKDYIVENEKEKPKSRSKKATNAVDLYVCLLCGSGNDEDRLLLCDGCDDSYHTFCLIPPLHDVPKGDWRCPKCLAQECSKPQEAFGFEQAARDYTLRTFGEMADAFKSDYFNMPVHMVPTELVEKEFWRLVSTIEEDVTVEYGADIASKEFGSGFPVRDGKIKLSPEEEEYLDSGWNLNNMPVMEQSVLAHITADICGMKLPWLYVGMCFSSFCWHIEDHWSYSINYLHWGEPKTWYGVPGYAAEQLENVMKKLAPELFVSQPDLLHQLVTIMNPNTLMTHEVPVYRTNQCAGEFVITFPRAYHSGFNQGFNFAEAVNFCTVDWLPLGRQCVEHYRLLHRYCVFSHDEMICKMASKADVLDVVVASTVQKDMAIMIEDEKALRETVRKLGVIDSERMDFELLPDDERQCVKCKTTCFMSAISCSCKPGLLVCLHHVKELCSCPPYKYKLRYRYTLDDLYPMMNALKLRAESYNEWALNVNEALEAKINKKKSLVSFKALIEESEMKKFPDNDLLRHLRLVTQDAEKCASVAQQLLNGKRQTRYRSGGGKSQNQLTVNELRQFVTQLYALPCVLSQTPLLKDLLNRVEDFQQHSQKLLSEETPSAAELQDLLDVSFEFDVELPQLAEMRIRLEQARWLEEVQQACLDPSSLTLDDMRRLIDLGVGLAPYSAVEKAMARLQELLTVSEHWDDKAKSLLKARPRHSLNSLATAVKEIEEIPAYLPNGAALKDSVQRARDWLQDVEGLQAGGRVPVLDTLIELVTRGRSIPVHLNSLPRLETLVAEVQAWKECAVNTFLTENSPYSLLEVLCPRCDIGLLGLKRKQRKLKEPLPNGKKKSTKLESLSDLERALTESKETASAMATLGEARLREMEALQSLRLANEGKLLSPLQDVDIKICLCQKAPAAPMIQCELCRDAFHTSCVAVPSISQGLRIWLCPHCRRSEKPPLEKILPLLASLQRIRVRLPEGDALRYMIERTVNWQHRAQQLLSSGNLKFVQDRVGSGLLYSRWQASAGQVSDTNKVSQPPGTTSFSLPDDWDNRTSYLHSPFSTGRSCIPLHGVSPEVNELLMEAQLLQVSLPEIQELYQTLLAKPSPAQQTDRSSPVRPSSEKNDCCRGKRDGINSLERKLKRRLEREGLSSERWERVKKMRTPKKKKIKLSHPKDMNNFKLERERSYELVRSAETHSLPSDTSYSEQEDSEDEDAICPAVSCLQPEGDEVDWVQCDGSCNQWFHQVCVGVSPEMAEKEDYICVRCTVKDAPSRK
#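 Compound dilutions met 200 nM (final) KDM5BΔAP for 10 min at room temperature before substrate addition. The substrate mix held 12.5 µM H3K4me3 with cofactors 25 µM α-ketoglutarate and 50 µM Fe²⁺. NADH signal gain over 30 min defined activity.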
# * = called active by the depositor; i = inactive. Many of the other results were omitted from the sample, so hits are more common in it than they were. Potency means the concentration at half of the fitted maximal effect.
SMILES,KDM5B inh
Cc1cccc(NC(=O)c2ccccc2NC(=O)CC23CC4CC(CC(C4)C2)C3)c1,i
O=c1[nH]c(=O)n(Cc2ccccc2)c2nc(-c3cccc(F)c3)n(CC3CCCO3)c12 (centres undefined),i
COc1ccc2[nH]c(C(=O)N[C@H]3COC[C@H]3Cc3cc(C)no3)c(C)c2c1,22µM*
O=C(NCCCn1cccn1)c1ccccc1OC1CCN(Cc2ccccn2)CC1,i
O=c1cc(N2CCOCC2)oc2c(NCC3CCOCC3)nccc12,32µM*
COc1ccccc1-c1cnc2n[nH]c(-c3ccc4c(c3)OCO4)c2n1,i
CCCNC(=O)c1ccccc1OCc1ccc(Cl)cc1,i
Cc1ccc(C)c(S(=O)(=O)Nc2ccc(S(=O)(=O)C3CCCC3)cc2)c1,i
COc1ccc(-c2cc3nc4c(c(=O)n3[nH]2)CN(C(=O)NCc2ccco2)CC4)cc1,25µM*
O=C(C1CCCN(c2nc3ncccc3o2)C1)N1CCCC1 (centres undefined),25µM*
COc1ccc(CN2CC3(CCN(C(=O)Nc4cccc(C(F)(F)F)c4)CC3)C2=O)cc1,i
COc1cccc(/C(O)=C2\C(=O)C(=O)N(c3ccccn3)C2c2cccc(Br)c2)c1 (centres undefined),i
CCCCS(=O)(=O)N[C@@H]1CN(c2ncccn2)C[C@H]1CN(C)C,32µM*
O=C(NCC(c1ccccc1)c1ccccc1)c1n[nH]c(=O)c2ccccc12,i
COc1ccc(-c2cc(C(=O)N3CCN(Cc4ccccc4)CC3)c3ccccc3n2)cc1,i
Cn1c(SCc2ccc(F)cc2)nc2ccc(C(=O)NCc3ccc(F)cc3)cc21,i
O=C(O)CCCN1CCCC1,i
Cc1cc(CNC(=O)C2CCCCC2)c2ccccc2n1,i
O=C(Cn1c(=O)nc(-c2ccccc2)c2ccccc21)NCc1ccccc1Cl,i
Fc1ccc(Cc2nc3nccc(-c4cccnc4)n3n2)cc1,i
Cc1[nH]c2ccccc2c1C(=O)CSc1nnnn1CC(C)C,i
Cc1cc(-c2nn3c(-c4cccs4)nnc3s2)n(C)n1,i
Cc1noc2c(N3CCNC(=O)C3)cc(-c3cccs3)nc12,i
O=C(O)c1ccc(CNCc2cccc(Br)c2)cc1,i
CCCCNC(=O)c1cc2n(n1)CC(c1ccc3c(c1)OCO3)OC2 (centres undefined),i
SMILES,KDM5B inh
Cc1cn2nc(C(=O)NCc3ccc(C(F)(F)F)cc3)cc2c(N2CCSCC2)n1,28µM*
COc1ccc(CNC(=O)COCC(=O)N2CCN(c3ccccc3)CC2)cc1,i
CCOc1ccc(NC(=O)/C=C/Sc2ccccc2)cc1,i
CC1Cc2ccccc2N1C(=O)COC(=O)c1ccc(Cl)c([N+](=O)[O-])c1 (centres undefined),i
CCOc1ccc(NC(=O)c2n[nH]c(=O)c3ccccc23)cc1OCC,i
CC(C)c1cc(C(=O)N[C@@H]2COCC[C@@H]2Oc2cccc(F)c2)nc(N)n1,28µM*
CC1=C[C@@H](CN2CCC[C@H]2CO)[C@H](C(C)C)C[C@H]1Cc1nnc(-c2ccc(N(C)C)cc2)o1,11µM*
COC(=O)c1ccc(/C=C2\Oc3cc(OC(=O)C(C)(C)C)ccc3C2=O)cc1,i
COc1cc(OC)cc(C(=O)N2CCN(C(=O)COc3ccc(C)cc3)CC2)c1,i
COc1ccc(NC(=O)COc2cccc3c2CCN(Cc2cccnc2)C3=O)c(OC)c1,i
Cc1ccc(CN2C(=O)COC[C@H]2C(=O)Nc2cc(F)cc(F)c2)cc1,i
O=C(NCC1CCN(C2CCCC2)C1)Nc1ccccc1 (centres undefined),i
O=C(Cn1ncc2ccccc2c1=O)NCC1CCCCC1,i
CCOc1ccc(N(Cc2cc3cc(OC)ccc3[nH]c2=O)C(C)=O)cc1,i
CCONC(=O)COC(c1ccccc1)c1ccccc1,i
O=C(CSc1nc2cc(S(=O)(=O)N3CCCCC3)ccc2o1)Nc1ccccc1F,i
COCCNC(=O)c1nc2sccn2c1Br,i
CC1CC(C#N)NC(=S)N1 (centres undefined),i
O=C(NCc1ccco1)N1CCC(OC2CCN(Cc3ccccc3)CC2)CC1,i
O=C(CSc1ccc2c(c1)OCCCO2)c1ccc2c(c1)CCO2,i
Cn1ccc(C(=O)N2CC(COc3ccccc3)C3(C2)CN(c2ccccc2)C3)n1 (centres undefined),i
CN(Cc1ccc(-c2ccccc2)cc1)C(=O)c1ccccc1,i
Cc1ccc(CNC(=O)CN(C)C(=O)c2ccc3c(c2)nnn3C)cc1,i
O=C(NCc1ccncc1)c1cc(C2CC2)nc2onc(C3CCCN3)c12 (centres undefined),79µM*
CN(CC(=O)N1CCn2nc(Cc3ccccc3)cc2C1)Cc1ccncc1,14µM*
COCCNC(=O)C1(C)CCc2cnc(Nc3cccc(OC)c3)nc21 (centres undefined),i
O=C(Cn1ccc2ccc(F)cc21)Nc1nnc(C2CCCCC2)s1,i
